Out of some 290,000 compounds screened, about 1,800 (0.62%) were called active. No stated cut-off is given here; in the data, active means inhibition above about 50%; inactive means the rest. The entries come from a sample that favours actives as a whole.
assay: NOD2 signaling inhibitors, cell-based, luminescence, uHTS, HEK293 (AID 1566); conditions: HEK293 NOD2/NF-kB luciferase reporter, at 4 µM, stronger effect = higher value

inhibition, active:
CN1C(=O)/C(=C\c2ccccc2F)Sc2ccc(C(=O)NC3CCN(Cc4ccccc4)CC3)cc21 58.2%, O=C(Nc1nc2ccc(F)cc2s1)c1ccccn1 82.1%, Cc1ccc2nc(NC(=O)c3ccccn3)sc2c1 76.3%, C=CCN=C1NN=C(c2cc(C)n(CC=C)c2C)CS1 73.6%, COc1ccc(C(CNc2ncnc3sc(C)c(C)c23)N(C)C)cc1 (centres undefined) 69.8%, N#Cc1ccccc1NC(=O)C1SC(=Nc2ccccc2)C(C(=O)Nc2ccc(Cl)cc2)=C1N (centres undefined) 50.7%, CNc1nnc(-c2cc3cc(Cl)ccc3oc2=O)s1 94.4%, Cc1cc(C(=O)CN2C(=O)c3ccccc3S2(=O)=O)c(C)n1-c1ccccc1 64.2%, CC1CCN(c2ccc(S(=O)(=O)N3CCC(C)CC3)cc2N)CC1 50.3%, COc1cccc(/C=N/Nc2ccc(C(=O)O)cc2)c1O 82.8%, CCOc1cccc(/C=N/NC(=O)c2cc(C3CC3)[nH]n2)c1O 63.2%, CC(O)c1cccc(NC(=O)Nc2cccc(NC(=O)Nc3cccc(C(C)O)c3)c2)c1 (centres undefined) 73.1%

inhibition, inactive:
C=CCn1c(CSCc2ccccc2)nnc1SCC(=O)N1CCN(c2ccccc2)CC1 0.4%, COC(=O)c1sc(N2C(=O)C(O)=C(C(=O)c3ccc(C)o3)C2c2ccco2)nc1C (centres undefined) 39.6%, COc1ccc(-c2coc3c(C)c4oc(=O)c(CCC(=O)O)c(C)c4cc23)cc1 5.8%, COC(=O)c1sccc1NC(=O)CSc1ccccc1NS(=O)(=O)c1ccccc1Cl 26%, NC(=O)c1cnn(-c2cc(Oc3ccccc3)ncn2)c1N -54.7%, Cc1ccc(C(=O)NS(=O)(=O)c2ccc(C)cc2)cc1 -1.5%, COc1ccc(Br)cc1/C=N/NC(=O)c1ccc(COc2ccc3c(c2)CCC3)o1 -48.8%, COC(=O)c1ccccc1NC(=O)CSc1nnc(-c2cccnc2)o1 -6.6%, CC(=O)CCSc1ncnc2sc(-c3ccccc3)cc12 -124%, CCc1ccc(NC(=S)N2CCC(NC(=O)c3ccccc3)CC2)cc1 7.4%, O=C(Nc1cccc(C(F)(F)F)c1)C1CCN(S(=O)(=O)c2ccc(N3CCCC3=O)cc2)CC1 34.8%, CCc1nnc(NC(=O)COc2ccccc2[N+](=O)[O-])s1 -7.9%, CSc1nsc(SCC(=O)NCc2ccccc2)n1 -5.3%, COc1ccc(-n2c(Cc3cccn3C)nnc2SCC(=O)Nc2ccc3c(c2)OCCO3)cc1 6.8%, S=C(NCc1ccccc1)Nc1cccc2ccccc12 3.3%, CCOc1ccccc1N(CC(=O)NCC1CCCO1)C(=O)CNS(=O)(=O)c1ccccc1 (centres undefined) -15.5%, C=CCSc1nc2sc(C)c(C)c2c(=O)[nH]1 7.9%, COc1cc(NC(C)=O)ccc1-c1cc2ccccc2oc1=O -3.4%, COC(=O)C1=C(C)NC(C)=C(C(=O)OC)C1c1ccccn1 2.3%, COc1ccc2[nH]c3c(N4CCN(Cc5ccc6c(c5)OCO6)CC4)ncnc3c2c1 3.4%, CCN(CC)S(=O)(=O)c1cccc(C(=O)Nc2nnc(C)s2)c1 10.5%, OCC[C@@H]1C[C@H](O)[C@@H](O)[C@]2(Cc3ccccc3CCO2)O1 -4.1%, Cc1ccc(OCC(=O)O/N=C(\N)c2ccncc2)cc1C -6.1%, CC(O)c1cccc(NC(=O)CCC(=O)O)c1 (centres undefined) 0.6%, Cc1ccc(NC(=O)c2ccc3ccccc3n2)cc1S(=O)(=O)N(C)C -57.9%, Cc1cc(C)cc(OCC(=O)Nc2ccncc2)c1 29.4%, COc1cccc(C2CC(=O)NC(SC)=C2C#N)c1 (centres undefined) 27.4%, Cc1nc2cc(N3CCCCC3)c(NC(=O)c3ccncc3)cc2c(=O)n1Cc1ccccc1 10.5%, CCc1nc(SCC(=O)N2CCCc3ccccc32)c2oc3ccccc3c2n1 37%, O=C(CN1CCN(S(=O)(=O)c2ccc(Cl)cc2)CC1)NC1CCCC1 -2.2%, CC(C)Nc1ncnc2ccc(Br)cc12 43%, COc1ccc(N2C(=O)NC3CC2(C)Oc2ccccc23)cc1 (centres undefined) 15.5%, Cc1cc(NC(=O)CSc2nc3ccccc3c(=O)n2Cc2ccccc2)no1 9.6%, N#CC(c1ccc(Cl)cc1)c1ccc2c(C(F)(F)F)cc(C(F)(F)F)nc2n1 (centres undefined) 44.4%, CN(C(=O)c1cnc(N2CCN(c3ncccn3)CC2)c2ccccc12)c1ccc(Cl)cc1 15.1%, CCSc1nsc(NC(=O)Nc2cccc(OC)c2)n1 17.5%, O=C(COc1ccc(S(=O)(=O)NCc2ccccc2)cc1)NCC1CCCO1 (centres undefined) -3%, CCOCCCNC(=O)C(NC(=O)CNC(C)=O)c1ccc(C)cc1 (centres undefined) 3.7%, O=C(Nc1cccc([N+](=O)[O-])c1)Nc1ccc2c(c1)CCC2 -35.7%, O=C(CCNC(=O)c1ccco1)Nc1ccccc1N1CCOCC1 -4.7%, CCN(CC)c1ccc(S(=O)(=O)N2CCOCC2)cc1NC(=O)CN1CCN(Cc2ccccc2)CC1 -7.9%, CCOC(=O)c1sc2cccc(Cl)c2c1N 10.6%, CCC/C(=N\NC(=O)CNC(=O)/C=C/c1ccco1)c1ccccc1 6.6%, Cc1ccc(C2=NN(C(=O)CCl)C(c3ccco3)C2)o1 (centres undefined) -44.2%, Cc1cc(NC(=O)CN(C)S(=O)(=O)c2cccc(Cl)c2)no1 0.9%, COCCn1c(C)cc(C(=O)COC(=O)c2ccc(Br)o2)c1C 4.7%, COc1cccc(/C=N/Nc2ccc([N+](=O)[O-])cc2)c1O -64%, Cc1cc(=O)[nH]c(N/N=C/c2ccc(Cl)c([N+](=O)[O-])c2)n1 -5.5%, O=C(CCC(=O)Nc1ccc(Cl)cc1Cl)N/N=C/c1ccc([N+](=O)[O-])o1 33.1%, O=c1oc2ccc(Cl)cc2cc1-c1nnc(Nc2cccc(C(F)(F)F)c2)s1 9%, CC(=O)O/N=C/c1c(Cl)n(C)c2ccccc12 -6.2%, COc1ccc(Nc2nc3ccccc3nc2NS(=O)(=O)c2cccs2)cc1 37.8%, COc1ccccc1/C=C/C(=O)c1ccccc1 -52.6%, CCN(CC)S(=O)(=O)c1cc(NC(=O)[C@@H](NC(N)=O)C(C)C)ccc1C 6.6%, Cc1ccccc1S(=O)(=O)Oc1cccc2c(O)cccc12 1.5%, Cc1ncc(CO)c(CNc2ccc(-c3nc4ccccc4[nH]3)cc2)c1O -99.7%, CCOC(=O)C1CCN(C(=O)CS(=O)(=O)Cc2nc(-c3ccccc3Cl)oc2C)CC1 17.3%, CCCCN1C(C)=CC(=C2C(=O)c3ccccc3C2=O)C=C1C -61.1%, CCOC(=O)c1c(N)sc(C(=O)N(CC)CC)c1C 2.6%, CCCn1c(=O)c(C(=O)Nc2cnccn2)c(O)c2ccccc21 -10.4%, CCOC(=O)c1cccc(NC(=O)c2cc3ccccc3o2)c1 -97.4%, Cc1nc(SCC(=O)Nc2ccnc3ccccc23)n[nH]1 17.9%, C=CCn1c(-c2cc3cccc(OC)c3o2)n[nH]c1=S -1.5%, CCc1nnc(NC(=O)CCC(=O)N2CCN(Cc3ccc(Cl)cc3)CC2)s1 5.9%, Cc1ccccc1CSc1nc2ccccc2c(=O)[nH]1 -3.5%, O=C(O)CCCc1nc(-c2ccccc2)no1 -10%, CCCCCCCC(=O)N/N=C/c1ccc([N+](=O)[O-])o1 16.9%, COc1ccccc1-c1nc(C#N)c(N2CCN(c3ccccc3)CC2)o1 -1.7%, CCOCCCn1cnc2c(c1=O)c1nc3ccccc3nc1n2-c1ccc(C)cc1 24.1%, COc1ccc(C(=O)CSc2cc(C)nc3nc(C)nn23)cc1OC 14%, CCOC(=O)c1cccc(NC(=O)c2ccc(NC(=O)C3CCCO3)cc2)c1 (centres undefined) 5.8%, COc1ccc(N2CCN(C(=O)c3nc4nc(C)cc(C)n4n3)CC2)cc1 7.4%, N/C(=N\OC(=O)c1cccc(Cl)c1)c1ccccn1 -99.8%, CC(=O)Nc1ccccc1OCC(=O)N(Cc1ccccc1)C(C)C 19.2%, Cc1ccc(S(=O)(=O)N/N=C\c2ccc([N+](=O)[O-])o2)cc1 13.4%, O=C(CNC(=O)C1COc2ccccc2O1)N/N=C/c1ccc(O)cc1O (centres undefined) 8.2%, O=[N+]([O-])c1ccc(Nc2ccccc2)c2nonc12 42%, CC(C)(C)n1nnnc1C(c1ccncc1)N1CCN(c2ccc(O)cc2)CC1 (centres undefined) -4.7%, Cc1c(NC(=O)NCc2ccccc2)c(=O)n(-c2ccccc2)n1C -6.6%, COc1ccc(-c2csc(/C(C#N)=C\c3ccc(O)c([N+](=O)[O-])c3)n2)cc1OC -7.4%, Cc1c(C(=O)N2CCN(c3ccccn3)CC2)sc2ncnc(N3CCOCC3)c12 -1.8%, O=C1C=C(c2cccs2)C[C@H](c2ccccc2)[C@H]1n1nnc([N+](=O)[O-])n1 21.7%
